# Bioassay records: PubChem BioAssay, Broad Institute
# Pf Dd2 inh = inhibitors of Plasmodium falciparum Dd2 growth. P. falciparum Dd2 growth, SYBR Green, 72 h; stronger effect = lower value. activity change, % at 10 µM. actives 2.3% (n = 94,000). AID 1159554; in the data active = activity change below about -80%; inconclusive = no clear call, values can overlap the other calls
# Tcruzi prolif = inhibitors of T. cruzi proliferation; inhibition, % at 8.34 µM; AID 624255; T. cruzi beta-gal in NIH3T3, GalScreen luminescence, 90 h; actives 5.9% (n = 77,000);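 active = mean inhibition above about 93%, with at least 55% of replicates each passing it, limit read from the data, passing the limit was not always enough; inconclusive = only one of those two conditions holds; inactive = neither condition holds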
# C diff growth = inhibitors of Clostridium difficile growth; actives 0.25% (n = 86,000); AID 1259249; growth activity, negative = inhibition, % at 16 µg/mL (by protocol); Clostridium difficile clinical isolate growth, OD600, 24 h; stronger effect = lower value;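 active = mean growth activity at or below -80% and every replicate also at or below -80%; inconclusive = mean at or below -80% but some replicate above -80%; inactive = mean growth activity above -80%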;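 also: 0% = DMSO wells and -100% = levofloxacin 16 µg/mL wells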
# Numbers without * were called inactive; ? = inconclusive; nt = not tested or not shown. Hits are enriched below; roughly 6.8% of the tested compounds scored in any of these assays.
SMILES,Pf Dd2 inh,Tcruzi prolif,C diff growth
C[C@@H]1CN([C@H](C)CO)C(=O)Cc2cc(NC(=O)Nc3ccc(F)cc3)ccc2O[C@H]1CN(C)Cc1ccncc1,30.5,49.7,8.2
CO[C@H]1CN(C)C(=O)c2ccc(NS(=O)(=O)c3cccc(F)c3)cc2OC[C@@H](C)N(Cc2cc(F)ccc2F)C[C@H]1C,-9.0,nt,nt
Cc1noc(C)c1NC(=O)Nc1ccc2c(c1)C(=O)N([C@H](C)CO)C[C@@H](C)[C@H](CN(C)Cc1ccc(Cl)c(Cl)c1)OCCCC[C@H](C)O2,-85.6*,75.9,10.3
Cc1ccc(S(=O)(=O)Nc2ccc3c(c2)C(=O)N([C@H](C)CO)C[C@H](C)[C@@H](CN(C)S(=O)(=O)c2ccc(F)cc2)OCCCC[C@@H](C)O3)cc1,-26.7,nt,-5.7
O=C(c1ccncc1)N1CC[C@H]2[C@H](CO)Nc3ccc(-c4ccccc4)cc3[C@H]21,3.1,87.0,-10.3
O=C(Nc1ccccc1)N1CCCCN2[C@H](CO)[C@H](c3ccc(C#Cc4cccnc4)cc3)[C@@H]2C1,-88.3*,85.2,-10.2
O=C(NCC1CCCCC1)[C@H]1[C@H](CO)[C@H]2Cn3c(ccc(C4=CCCC4)c3=O)[C@@H]1N2C(=O)CC1CC1,-7.2,18.5,-4.3
[N-]=[N+]=NCCNC(=O)Nc1ccccc1,nt,nt,-12.2
C[C@H](CO)N1C[C@H](C)[C@@H](CN(C)C(=O)Nc2ccc3c(c2)OCO3)Oc2ccc(NC(=O)Nc3ccccc3)cc2CC1=O,-83.3*,-26.8,5.3
Cc1cccc(S(=O)(=O)N2CCCCN3[C@@H](CO)[C@H](c4ccc(C#C[C@H](C)O)cc4)[C@@H]3C2)c1,-15.3,45.2,9.1
CO[C@@H]1CN(C)C(=O)c2ccc(NC(=O)C3CC3)cc2OC[C@@H](C)N(Cc2cc(F)ccc2F)C[C@H]1C,-87.2*,50.4,nt
COc1ccc(S(=O)(=O)N(C)C[C@H]2OCc3ccccc3-c3c(n(C)c4ccccc34)C(=O)N([C@@H](C)CO)C[C@H]2C)cc1,-82.7*,83.2,nt
COc1ccc(NC(=O)Nc2ccc3c(c2)[C@H]2C[C@H](CC(=O)NCc4ccc5c(c4)OCO5)O[C@@H](CO)[C@H]2O3)cc1,-6.2,37.4,-2.5
CC(=O)N1CC2(C1)[C@@H](c1ccc(-c3ccc(F)cc3)cc1)[C@@H](CO)N2C(C)=O,-6.8,nt,-6.9
COc1ccc(S(=O)(=O)N(C)C[C@@H]2Oc3ncc(-c4cc5ccccc5o4)cc3C(=O)N([C@H](C)CO)C[C@@H]2C)cc1,-85.9*,80.7,5.0
COc1ccc2c3c([nH]c2c1)[C@H](CO)NCC31CN(C(=O)Cc2cccnc2)C1,39.8,nt,6.8
Cc1ccc(S(=O)(=O)N(C)C[C@H]2Oc3ccc(NC(=O)c4ccncc4)cc3C(=O)N([C@@H](C)CO)C[C@@H]2C)cc1,-87.8*,12.9,-3.2
C[C@H](CO)N1C[C@H](C)[C@H](CN(C)S(=O)(=O)c2ccc(Cl)cc2)OCc2ccccc2-c2ccccc2C1=O,-84.7*,66.7,0.8
CO[C@H]1CN(C)C(=O)c2ccc(NC(=O)C3CC3)cc2OC[C@@H](C)N(CC2CCOCC2)C[C@@H]1C,-4.6,17.1,-4.2
COCC(=O)Nc1ccc2c(c1)C(=O)N(C)[C@H]1CC[C@@H](CC(=O)Nc3ccccc3)O[C@@H]1CO2,-25.3,58.8,0.2
O=C(C[C@@H]1C=C[C@@H](NC(=O)Nc2ccc(F)cc2)[C@H](CO)O1)NCc1ccccn1,2.5,34.9,0.7
CCCNC(=O)N1CCC2(CC1)CN(Cc1cccc(F)c1)[C@H](CO)c1[nH]c3cc(OC)ccc3c12,-83.1*,nt,1.4
C[C@H]1CN([C@@H](C)CO)C(=O)Cc2cc(NC(=O)CCCCCC(=O)Nc3ccccc3N)ccc2O[C@H]1CN(C)S(=O)(=O)c1ccc(Cl)cc1,-93.7*,59.0,nt
Cc1noc(C)c1S(=O)(=O)Nc1ccc2c(c1)C(=O)N([C@H](C)CO)C[C@H](C)[C@H](CN(C)Cc1ccc3c(c1)OCO3)OCCCC[C@@H](C)O2,-24.2,18.4,0.1
C[C@H](NC(=O)C[C@@H]1CC[C@@H](NC(=O)Nc2ccc3c(c2)OCO3)[C@@H](CO)O1)c1ccccc1,1.1,39.9,nt
SMILES,Pf Dd2 inh,Tcruzi prolif,C diff growth
C[C@@H]1CCCCO[C@@H](CN(C)C(=O)C2CCCCC2)[C@@H](C)CN([C@@H](C)CO)C(=O)c2cc(NC(=O)Nc3ccccc3)ccc2O1,-70.9,46.3,8.4
Cc1noc(C)c1NC(=O)Nc1ccc2c(c1)C(=O)N([C@H](C)CO)C[C@H](C)[C@H](CN(C)C(=O)Nc1c(C)noc1C)O2,20.4,25.4,-6.0
COc1ccc(S(=O)(=O)Nc2ccc3c(c2)C(=O)N([C@@H](C)CO)C[C@@H](C)[C@@H](CN(C)S(=O)(=O)c2ccc(F)cc2)OCCCC[C@@H](C)O3)cc1,-41.7,79.4,17.7
COc1ccc(S(=O)(=O)N(C)C[C@H]2OCCCC[C@H](C)Oc3ccc(NC(=O)Nc4ccccc4)cc3C(=O)N([C@@H](C)CO)C[C@H]2C)cc1,-83.3*,48.7,-2.9
C[C@@H]1CCCCO[C@@H](CN(C)C(=O)Nc2cccc3ccccc23)[C@H](C)CN([C@H](C)CO)C(=O)c2cc(NC(=O)Nc3ccc4c(c3)OCO4)ccc2O1,-89.6*,85.7,9.4
Cc1noc(C)c1S(=O)(=O)Nc1ccc2c(c1)C(=O)N([C@@H](C)CO)C[C@@H](C)[C@@H](CN(C)C(=O)Nc1ccc(C(F)(F)F)cc1)O2,-21.5,12.2,9.8
COc1ccc(S(=O)(=O)N(C)C[C@@H]2Oc3cc(C#CC4CCCCC4)ccc3S(=O)(=O)N([C@H](C)CO)C[C@H]2C)cc1,-85.7*,38.5,nt
O=C(Nc1ccc(C(F)(F)F)cc1)N1[C@@H]2CNC[C@H]1C2c1ccc(-c2ccc(F)cc2)cc1 (stereo partly specified),24.6,nt,-98.9*
C/C=C/c1cnc2c(c1)C(=O)N([C@@H](C)CO)C[C@@H](C)[C@@H](CN(C)S(=O)(=O)c1ccc(F)cc1)O2,4.4,35.3,0.7
COc1cccc(S(=O)(=O)Nc2ccc3c(c2)[C@@H]2C[C@@H](CC(=O)N[C@@H](C)c4ccccc4)O[C@@H](CO)[C@@H]2O3)c1,2.4,nt,-5.2
C/C=C/c1ccc2c(c1)O[C@@H](CN(C)Cc1cncnc1)[C@H](C)CN([C@H](C)CO)S2(=O)=O,-12.3,nt,-2.7
C[C@H]1CN([C@@H](C)CO)S(=O)(=O)c2ccc(C3=CCCCC3)cc2O[C@@H]1CN(C)S(=O)(=O)c1cn(C)cn1,48.9,11.2,nt
C[C@@H](NC(=O)C[C@H]1CC[C@H](NC(=O)C2CCC2)[C@H](CO)O1)c1ccccc1,16.6,3.0,nt
C[C@@H]1CCCCO[C@H](CN(C)CC2CCCCC2)[C@H](C)CN([C@@H](C)CO)C(=O)c2cc(NC(=O)Nc3ccccc3)ccc2O1,-67.1,91.8,0.1
C[C@H]1CN([C@@H](C)CO)C(=O)c2cc(N(C)C)ccc2O[C@H]1CN(C)CC1CCCCC1,14.9,3.5,2.8
C[C@H](CO)N1C[C@H](C)[C@H](CN(C)C(=O)Nc2cccc3ccccc23)OCCCC[C@H](C)Oc2ccc(NC(=O)Nc3ccccc3)cc2C1=O,-25.6,-18.4,0.6
